# Results as given in ChEMBL document CHEMBL3988442, “University of Dundee, Small-Polar-MMV Screening Library” (2021).
# Hit rate of the full screen: of about 53,000 compounds, about 900 (1.7%) showed an effect of 50% or more. The list comes from a sample in which strong results are over-represented; it also holds similar structures and randomly drawn compounds.
# Tested on: Mycobacterium tuberculosis
# Assay: Cornell - Phenotypic assay to identify agents that inhibit growth of Mycobacterium tuberculosis
# Type: functional
# Parameters: scale not given: direction of the effect not stated beside the values
# Conditions: 10 mM as filed; unlikely as a test dose
row,Compound,Percent Effect [%]
1,Fc1cccc(CN2CCC(c3n[nH]c4ncccc34)CC2)c1F,12.02
2,CCC(CO)NCc1ccc(-c2ccc(Br)cc2)o1.Cl (stereo not drawn),52.02
3,Br.Cc1cccc(N(CC(=O)c2ccccc2)C2=NCCCCC2)c1,13.79
4,O=C(NC[C@@H]1CCCO1)c1cccnc1N1CCCC1c1ccccc1 (stereo partly drawn),4.902
5,COc1ccc2c(c1)C(=O)N(C)C1(CCN(CC=C(C)C)CC1)N2,0.8841
6,CC(Cn1cccn1)NC(=O)Nc1ccc(N(C)C)nc1 (stereo not drawn),-5.183
7,COc1ccc(C2SCC(=O)Nc3n[nH]cc32)c(OC)c1OC (stereo not drawn),-14.08
8,Cc1csc(CN2C[C@@H]3COC[C@]3(C(=O)NCc3ccco3)C2)n1,99.79
9,Cn1c(CCN2CCN(CCc3ccccc3)CC2)nc2ccccc21,76.94
10,O=C(c1ccncc1F)N1CCc2ncnc(-c3ccncc3)c2CC1,-7.007
11,O=C(O)C(F)(F)F.O=C(O)C(F)(F)F.c1coc(CN2C[C@@H]3CCCO[C@@H]3[C@H](N3CCCC3)C2)c1,-1.356
12,CCN(C(=O)Cc1ccc(NCc2nccn2C)cc1)c1ccccc1,9.386
13,Cn1cncc1CN1CCCC1c1cncc(Oc2ccc(Cl)cc2)n1 (stereo not drawn),-20.26
14,CC(Cn1cncc1-c1cnn(Cc2ccccc2)c1)N1CCCCC1.Cl (stereo not drawn),58.13
15,CC(NCc1cc(F)ccc1F)c1ccc(OCC(=O)NC2CC2)cc1 (stereo not drawn),-52.24
16,CC(C)CC(=O)N1CC(=O)N(Cc2ccco2)CC(O)C1 (stereo not drawn),-16.35
17,NC(=O)CN1CCCC(c2cncc(Nc3ncccn3)n2)C1 (stereo not drawn),28.6
18,CCN1CCN(c2ccc(NC(=O)CC(C)C)c(C)c2)CC1,-22.64
19,CCN1Cc2cc3c(cc2NCCC1=O)OCO3,-32.17
20,O=C1CCC(=O)N1CCOc1nc(-c2ccccc2Cl)no1,8.319
21,O=C1CN(C(=O)C2CN(c3ccccc3)CCO2)CCN1 (stereo not drawn),14.68
22,CC(C)N1CCCC1c1nc(N(C)C)ncc1I (stereo not drawn),5.368
23,Cn1ccc(NC(=O)CN2CCN(C3CCCC3)C(=O)C2)n1,47.35
24,Cc1ccc(OCC(=O)NS(=O)(=O)Cc2ccccc2)cc1,7.336
25,COc1ccc2c(ccn2CC(=O)N2CCCC2Cn2cccn2)c1 (stereo not drawn),24.26
26,Cn1ncc(NC(=O)c2noc3c2CCCC3)c1C(=O)N1CCCCC1,1.181
27,Cc1cc(CN2CCN(CC3CC3)[C@@H]3CS(=O)(=O)C[C@@H]32)ccc1F,-1.418

row,Compound,Percent Effect [%]
1,O=C(Cc1c[nH]c2ccccc12)N1CCN(C(=O)c2ccoc2)CC1,-1.862
2,CN(C)C(=O)CN1C(=O)CCC12CCN(Cc1ccc(F)cc1)CC2.O=C(O)C(F)(F)F,13.62
3,Cc1cc(NC(=O)CN2CCCC2Cn2nc(C)nc2C)on1 (stereo not drawn),9.67
4,CC(=O)Nc1nc(C(=O)NC(C)c2ccc(C#N)cc2)cs1 (stereo not drawn),12.08
5,CN(C)CCN(C)c1ccc(-c2nc(COc3ccccc3)no2)cn1,54.95
6,CC(C)CCN1N=C(C(=O)N2CCCCCC2)S(=O)(=O)c2ccccc21,8.314
7,Cc1nnc(N(CCC#N)CCC#N)s1,53.32
8,CCCN1C[C@H]2CC[C@@H]1CN(Cc1ccc(-n3cccn3)cc1)C2,53.91
9,O=C(c1cncs1)N1CCC(c2cnccn2)CC1,7.442
10,COCC(=O)N1Cc2nc3c(C)c(-c4cccs4)nn3c(O)c2C1,3.993
11,CN(C)S(=O)(=O)c1ccc(CNc2ccc(Cl)cn2)cc1,63.29
12,Cc1nccc(-c2cccc(NCC(=O)N3CCNC(=O)C3)c2)n1,4.567
13,Cc1ccc(-c2cc(CS(=O)(=O)NC3CCCNC3=O)on2)cc1 (stereo not drawn),-20.71
14,CC(C)C(NC(=O)c1ccc(N2CCOCC2)nc1)c1cccs1 (stereo not drawn),5.892
15,Cn1cccc1C(=O)N1CCC2(CC1)CN(S(C)(=O)=O)c1ccccc12,9.432
16,O=C(c1cc(C2CCCCC2)no1)N1C[C@H]2C[C@H](O)C[C@H]2C1,24.89
17,CCCc1cc(=O)n(CC(=O)NC(C)C)c(-n2nc(C)cc2C)n1,19.53
18,Cc1cnn(CC2CN(c3cnc4ccccc4n3)CCO2)c1 (stereo not drawn),106.1
19,CCc1nccn1C1CCCN(C(=O)c2csc(COC)n2)C1 (stereo not drawn),19.86
20,CCOc1cncc(N2CCCC2c2nnc3n2CCCCC3)n1 (stereo not drawn),14.34
21,CCOC(=O)Cn1c(=O)nc2n1C(=O)N(c1ccccc1)C2,-0.8928
22,CC(C)(C)C(=O)Nc1ccc(Oc2ccsc2C(=O)O)cc1,16.22
23,COc1ccc(C(=O)N2CC(=O)N(C3CCC3)CC(O)C2)cc1OC (stereo not drawn),-13.29
24,CN(c1ncccc1CNC(=O)c1cscn1)C1CCCCC1,20.11
25,O=C(O)c1ccc(CN2CCCC(Cc3ccn[nH]3)C2)cc1 (stereo not drawn),18.19
26,Cc1csc2c(C3CCN(CCOc4ccccc4F)CC3)nc(C)n12,-14.57
